# Screening data deposited in PubChem BioAssay by National Center for Advancing Translational Sciences (NCATS).
# In the library only some 8% were active in any assay of this set; here they are far more common.
# SW480 rereplic = A quantitative high throughput screen for small molecules that induce DNA re-replication in SW480 colon adenocarcinoma cells; Potency, µM (top dose mostly 46.1 µM), actives largely listed as activators; SW480 DNA re-replication, Hoechst DNA content imaging, 48 h; AID 624297, 2012; 340,000 tested, 1.8% active; also: nearly all actives have a fitted effect of over 55% in size
#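 Cells (250 per well) received 23 nL compound or DMSO by pin tool and were kept 48 hr at 37 C, 5% CO2. Nuclei were then stained with Hoechst for 40 min and scanned for DNA content.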
# KB-V1 cytotox = qHTS assay for MDR1-selective chemotherapeutics: Primary screen using the drug-selected MDR subline cells KB-V1; KB-V1 MDR cells viability, CellTiter-Glo, 72 h; Potency, µM (top dose mostly 46.1 µM), most hits filed as cytotoxic; 400,000 tested, 3.4% active; AID 1347076, 2019; also: nearly all actives have a fitted effect of over 60% in size
#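 KB-V1 cells (P-gp-expressing MDR subline of KB-3-1) in phenol-red-free DMEM with 10% FBS were exposed to library compounds over a concentration series for 72 h at 37 degrees C. Viability read by CellTiter-Glo luminescence; concentration-effect curves fitted after normalization.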
# KB-3-1 cytotox = qHTS assay for MDR1-selective chemotherapeutics: Primary screen using the parental adenocarcinoma cell KB-3-1. Potency, µM (top dose mostly 46.1 µM), most hits filed as cytotoxic. 400,000 tested, 1.4% active. KB-3-1 viability, CellTiter-Glo ATP luminescence, 72 h; also: nearly all actives have a fitted effect of over 60% in size
#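 Using CellTiter-Glo luminescence, growth of non-resistant KB-3-1 adenocarcinoma cells is assessed 72 h after pin-tool compound addition at 37 °C. Normalized responses across the concentration series yield fitted curves.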
# HT1080 IDH1KD tx = qHTS for induction of synthetic lethality in tumor cells producing 2HG: qHTS for the HT-1080-IDH1KD cell line; HT-1080 IDH1 knockdown viability, ATP luminescence, 48 h; Potency, µM (series often up to 46.1 µM), most hits filed as cytotoxic; 360,000 tested, 2% active; AID 686971, 2013
#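 % activity derives from luminescence (CellTiter-Glo), normalised to DMSO and no-cell wells. HT-1080-IDH1KD cells, 750/well, had 48 h compound exposure at 37 °C.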
# MCF10A rerep = A quantitative high throughput screen for small molecules that induce DNA re-replication in MCF 10a normal breast cells | MCF 10A DNA re-replication, Hoechst nuclear intensity, 48 h | Potency, µM (titrated, usually from 46.1 µM), usual class: activators | 350,000 tested, 2.9% active; also: nearly all actives have a fitted effect of over 50% in size
# HT1080NT lethal = qHTS for induction of synthetic lethality in tumor cells producing 2HG: qHTS for the HT-1080-NT fibrosarcoma cell line. HT-1080-NT fibrosarcoma viability, CellTiter-Glo ATP luminescence, 48 h. Potency, µM (series often up to 46.1 µM), hits mostly cytotoxic. 360,000 tested, 1.6% active. AID 686970, 2013;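 also: NT is the 2HG producing partner of a matched IDH1 knockdown line; nearly all actives have a fitted effect of over 55% in size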
#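 Read-out is CellTiter-Glo luminescence after 10 minutes at room temperature, following 48 hours' compound treatment of HT-1080-NT cells (750 cells/well, RPMI, 5% FBS, 37 degrees C).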
# Hits are given with their value; . = inactive; ? = inconclusive; / = no result shown; [ ] = dose if it differs, or a comment. Calls follow the shape of the dose curve; as a rule, active = well fitted curve in the direction sought with a large enough effect; inconclusive = small, poorly fitted or top-dose-only effect, or another doubt; inactive = no such curve, though single readings can be large; an effect the other way counts as inactive or inconclusive.
SMILES,SW480 rereplic,KB-V1 cytotox,KB-3-1 cytotox,HT1080 IDH1KD tx,MCF10A rerep,HT1080NT lethal
Cc1nc(CCNC(=O)CC2C(=O)NCCN2Cc2ccccc2F)sc1C (configuration not stated),.,.,.,.,.,?
COc1ccc(N(C)C(=S)Nc2ccc3nc(C)c(C)nc3c2)cc1,.,13µM,.,.,.,.
O=C(c1ccco1)N1CCN(C(c2ccc(Cl)cc2)c2nnnn2Cc2ccccc2)CC1 (configuration not stated),.,16.4µM,?,.,.,.
CCN1CCN(c2oc(-c3ccc(COc4ccccc4C)o3)nc2C#N)CC1,/,.,20.6µM,/,/,/
COc1ccc(S(=O)(=O)Nc2c(C(=O)O)[nH]c3ccccc23)cc1,.,.,.,.,.,.
CC1CCc2nc(NC(=O)CN3CCN(Cc4ccc5c(c4)OCO5)CC3)sc2C1 (configuration not stated),.,.,?,?,13µM,?
CCn1c2c(c(=O)n3ncc(C(=O)N4CCN(c5ccc(C(C)=O)cc5)CC4)c13)CN(Cc1ccc(OC)cc1)CC2,/,.,21µM,/,/,/
O=C(Nc1nnc(-c2ccc(Cl)cc2)o1)C1=COCCO1,.,8.2µM,.,.,.,.
CCOC(=O)c1sc(NC(=O)Nc2ccccc2)cc1C,.,?,?,?,?,?
Cc1nc(SCC(=O)N2CCOCC2)c2c(C)c(C)sc2n1,.,.,.,.,.,.
Cc1cccc(C=Nc2ccccc2C(N)=O)c1,5.8µM,6.51µM,23.1µM,7.08µM,3.66µM,10µM
Cc1ccc(-n2ncc3c(=O)n(CC(=O)N4CCN(c5ccccc5)CC4)cnc32)cc1,.,?,.,.,.,.
CCc1nnc(NC(=O)CSc2ccc(-c3nc4ccccc4[nH]3)cn2)s1,.,.,.,.,.,?
CCOC(=O)c1c(C)[nH]c(C)c1C(=O)CSc1nc2ccccc2[nH]1,.,23µM,.,.,.,.
O=C(CSc1nnc(CNC(=O)c2cccs2)o1)Nc1ccc(Br)cc1,.,?,.,.,.,.
O=c1cc(-c2ccccc2)[nH]c2cc(Cl)ccc12,0.731µM,?,?,0.581µM,1.64µM,0.517µM
COC(=O)/C=C1/SC(=Nc2ccc(Cl)c(Cl)c2)NC1=O,.,.,.,.,25.9µM,.
NC(N)=N/N=C/c1ccccc1,.,.,.,.,.,.
COc1ccc(-c2nc(CS(=O)CC(=O)NCc3ccc(Cl)cc3)c(C)o2)cc1 (configuration not stated),.,.,.,.,.,.
CCOC(=O)c1ccc(NC(=O)Nc2nc3ccccc3s2)cc1,/,.,.,.,/,.
Cc1ccc(S(=O)(=O)N(C)Cc2ccc(C(=O)NN=C(CC(C)C)CC(C)C)cc2)cc1,?,2.31µM,?,.,.,.
CN(C)c1ncc(S(=O)(=O)c2ccccc2)c(-c2ccc(Cl)cc2Cl)n1,.,14.6µM,.,.,?,.
COc1ccc(NC(=O)CN2C(=O)C3(SCC(=O)N3c3ccccc3)c3ccccc32)cc1Cl (configuration not stated),/,.,.,/,/,/
Cc1ccc(S(=O)(=O)N2CCN(C(=O)c3sccc3C)CC2)cc1,.,.,.,.,.,.
O=[N+]([O-])c1ccc(Sc2cc[n+]([O-])c3ccccc23)c([N+](=O)[O-])c1,0.82µM,?,.,18.4µM,.,16.4µM
SMILES,SW480 rereplic,KB-V1 cytotox,KB-3-1 cytotox,HT1080 IDH1KD tx,MCF10A rerep,HT1080NT lethal
O=c1cc(/C=C/c2ccccc2)oc2c1ccc1ccccc12,.,?,.,.,21µM,.
Nc1nc(SCC(=O)c2ccc(Cl)cc2)c2ncn(C3OC(CO)C(O)C3O)c2n1 (configuration not stated),.,?,?,.,?,.
COc1ccc(CCNC(=O)C2CCN(Cc3nc(-c4ccccc4F)oc3C)CC2)cc1OC,.,16µM,.,.,.,.
Cc1ccc(O)c(-c2cc(C(=O)Nc3ccc(S(=O)(=O)N4CC(C)OC(C)C4)cc3)[nH]n2)c1 (configuration not stated),.,?,?,.,.,?
CCOc1ccc(-c2nc(C(N)=O)c3c(n2)n(-c2ccc4c(c2)OCO4)c(=O)n3CC)cc1,/,.,.,/,/,/
O=C(CSc1nc2c(c(=O)[nH]1)CCCC2)Nc1cccc(O)c1,/,.,.,/,/,/
Nc1cc(Cc2ccccc2)ccc1O,.,18µM,.,.,?,.
O=C(N1CCOCC1)N1CCC(c2nc(-c3ccc(S(=O)(=O)N4CCOCC4)cc3)no2)CC1,.,.,.,.,.,.
CCC(C)n1ncn(-c2ccc(N3CCN(c4ccc(O)cc4)CC3)cc2)c1=O (configuration not stated),.,.,1.5µM,?,?,?
Cc1cccc(C)c1NC(=O)CN(Cc1ccccc1)Cc1ccccc1,/,?,.,?,/,?
CC(C)C(=O)N1CCN(c2ccc(NC(=O)c3ccc([N+](=O)[O-])o3)cc2Cl)CC1,.,?,?,?,?,7.3µM
Cc1cccc(-c2cc(C(=O)Nc3ccc4c(c3)OCCO4)c3ccccc3n2)c1,.,?,.,.[9.24 µM],.,.
Cc1c(C(=O)N2CCC(C)CC2)sc2ncnc(N3CCN(c4ccccc4)CC3)c12,.,4.6µM,.,.,.,.
Cc1ccc2nc(Cl)c(/C=N/NC(=O)CN3CCOCC3)cc2c1,.,.,.,.,.,.
Cc1cccc(OCc2cc(-c3ccccc3)no2)c1C,.,?,.,.,.,.
Cc1cc2nc(C3CCN(Cc4nnnn4Cc4ccccc4)CC3)[nH]c2cc1C,.,?,?,?,.,2.5µM
Cc1c(Cl)cccc1NC(=S)NCCc1ccccn1,.,?,.,.,?,.
CC1Cc2ccccc2N1S(=O)(=O)c1cnc(Cl)c(Cl)c1 (configuration not stated),.,.,.,.,15µM,.
N#C/C(=C/c1ccccc1Cl)c1nc(-c2cc3ccccc3oc2=O)cs1,/,?,.,/,/,/
